Legend:
Conditions in all cases: concentration: 1 μM, replicates: in singlicate; n = 1
[1] = test system: DMPK
[2] = test system: T1, DRAK1
T1 construct: gene STK17A

[3] = test system: T2, DRAK2
T2 construct: gene STK17B

[4] = test system: DYRK1A
[5] = test system: DYRK1B
[6] = test system: DYRK2
[7] = test system: EGFR
[8] = test system: EIF2AK1
[9] = test system: EPHA1
[10] = test system: EPHA2
[11] = test system: EPHA3
[12] = test system: EPHA4
[13] = test system: EPHA5
[14] = test system: EPHA6
[15] = test system: EPHA7
[16] = test system: EPHA8
[17] = test system: EPHB1
[18] = test system: EPHB2
[19] = test system: EPHB3
[20] = test system: EPHB4
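Further: KINOMEscan kinase panel screen.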

## Cn1ccc2ncnc(Oc3ccc(NC(=O)Nc4ccncc4)c(Cl)c3)c21
[1]
  %Inh: 0%
[2]
  %Inh: 0%
[3]
  %Inh: 0%
[4]
  %Inh: 0%
[5]
  %Inh: 21%
[6]
  %Inh: 0%
[7]
  %Inh: 0%
[8]
  %Inh: 0%
[9]
  %Inh: 0%
[10]
  %Inh: 0%
[11]
  %Inh: 0%
[12]
  %Inh: 14%
[13]
  %Inh: 0%
[14]
  %Inh: 16%
[15]
  %Inh: 0%
[16]
  %Inh: 0%
[17]
  %Inh: 0%
[18]
  %Inh: 2%
[19]
  %Inh: 6%
[20]
  %Inh: 1%

## CCc1ccnc(/C=C/c2n[nH]c3cc(Sc4ccccc4C(=O)NC)ccc23)c1
[1]
  %Inh: 6%
[2]
  %Inh: 12%
[3]
  %Inh: 0%
[4]
  %Inh: 8%
[5]
  %Inh: 4%
[6]
  %Inh: 0%
[7]
  %Inh: 0%
[8]
  %Inh: 14%
[9]
  %Inh: 0%
[10]
  %Inh: 0%
[11]
  %Inh: 0%
[12]
  %Inh: 1%
[13]
  %Inh: 5%
[14]
  %Inh: 0%
[15]
  %Inh: 2%
[16]
  %Inh: 7%
[17]
  %Inh: 4%
[18]
  %Inh: 0%
[19]
  %Inh: 0%
[20]
  %Inh: 0%

## O=C(NCCCN1CCOCC1)c1cccc(Nc2nccc(Nc3ccc(Oc4ccccc4)cc3)n2)c1 [GW663929]
[1]
  %Inh: 0%
[2]
  %Inh: 10%
[3]
  %Inh: 8%
[4]
  %Inh: 0%
[5]
  %Inh: 31%
[6]
  %Inh: 16%
[7]
  %Inh: 80%
[8]
  %Inh: 0%
[9]
  %Inh: 0%
[10]
  %Inh: 0%
[11]
  %Inh: 25%
[12]
  %Inh: 3%
[13]
  %Inh: 0%
[14]
  %Inh: 3%
[15]
  %Inh: 0%
[16]
  %Inh: 0%
[17]
  %Inh: 1%
[18]
  %Inh: 0%
[19]
  %Inh: 2%
[20]
  %Inh: 14%

## Cc1c2ccc(N(C)c3ccnc(Nc4cccc(S(N)(=O)=O)c4)n3)cc2nn1Cc1ccccc1.Cl.Cl [GW787226]
[1]
  %Inh: 8%
[2]
  %Inh: 3%
[3]
  %Inh: 16%
[4]
  %Inh: 0%
[5]
  %Inh: 0%
[6]
  %Inh: 0%
[7]
  %Inh: 5%
[8]
  %Inh: 0%
[9]
  %Inh: 21%
[10]
  %Inh: 4%
[11]
  %Inh: 15%
[12]
  %Inh: 21%
[13]
  %Inh: 0%
[14]
  %Inh: 19%
[15]
  %Inh: 0%
[16]
  %Inh: 39%
[17]
  %Inh: 12%
[18]
  %Inh: 20%
[19]
  %Inh: 7%
[20]
  %Inh: 0%

## COc1ccc(Nc2nccc(N3CCC(NC(=O)Nc4cc(C)ccc4C)C3)n2)cc1 (stereo not drawn) [GSK1379741]
[1]
  %Inh: 0%
[2]
  %Inh: 0%
[3]
  %Inh: 0%
[4]
  %Inh: 14%
[5]
  %Inh: 0%
[6]
  %Inh: 12%
[7]
  %Inh: 33%
[8]
  %Inh: 0%
[9]
  %Inh: 30%
[10]
  %Inh: 0%
[11]
  %Inh: 0%
[12]
  %Inh: 12%
[13]
  %Inh: 0%
[14]
  %Inh: 0%
[15]
  %Inh: 5%
[16]
  %Inh: 2%
[17]
  %Inh: 14%
[18]
  %Inh: 27%
[19]
  %Inh: 8%
[20]
  %Inh: 9%

## Cc1cccc(Cn2ccn3c(=O)cc(N4CCOCC4)nc23)c1 [GSK2297542]
[1]
  %Inh: 3%
[2]
  %Inh: 1%
[3]
  %Inh: 0%
[4]
  %Inh: 24%
[5]
  %Inh: 17%
[6]
  %Inh: 12%
[7]
  %Inh: 22%
[8]
  %Inh: 11%
[9]
  %Inh: 16%
[10]
  %Inh: 15%
[11]
  %Inh: 12%
[12]
  %Inh: 10%
[13]
  %Inh: 0%
[14]
  %Inh: 9%
[15]
  %Inh: 0%
[16]
  %Inh: 19%
[17]
  %Inh: 23%
[18]
  %Inh: 0%
[19]
  %Inh: 13%
[20]
  %Inh: 15%

## CN(C(=O)c1ccc(-c2cc(-c3c[nH]nc3-c3ccccn3)ccn2)cc1)C1CCOCC1 [GW810083]
[1]
  %Inh: 0%
[2]
  %Inh: 1%
[3]
  %Inh: 2%
[4]
  %Inh: 0%
[5]
  %Inh: 9%
[6]
  %Inh: 9%
[7]
  %Inh: 0%
[8]
  %Inh: 0%
[9]
  %Inh: 0%
[10]
  %Inh: 0%
[11]
  %Inh: 27%
[12]
  %Inh: 0%
[13]
  %Inh: 4%
[14]
  %Inh: 0%
[15]
  %Inh: 0%
[16]
  %Inh: 0%
[17]
  %Inh: 0%
[18]
  %Inh: 0%
[19]
  %Inh: 0%
[20]
  %Inh: 0%

## CCc1nc(-c2cccc(C)c2)c(-c2ccnc(NCc3ccccc3)c2)s1
[1]
  %Inh: 0%
[2]
  %Inh: 2%
[3]
  %Inh: 16%
[4]
  %Inh: 0%
[5]
  %Inh: 23%
[6]
  %Inh: 2%
[7]
  %Inh: 0%
[8]
  %Inh: 0%
[9]
  %Inh: 0%
[10]
  %Inh: 1%
[11]
  %Inh: 0%
[12]
  %Inh: 0%
[13]
  %Inh: 0%
[14]
  %Inh: 17%
[15]
  %Inh: 4%
[16]
  %Inh: 11%
[17]
  %Inh: 15%
[18]
  %Inh: 6%
[19]
  %Inh: 0%
[20]
  %Inh: 3%

## COc1cc(Nc2nccc(N3CCC(NC(=O)c4cccc(NC(C)=O)c4)C3)n2)cc(OC)c1OC (stereo not drawn) [GSK1379754]
[1]
  %Inh: 0%
[2]
  %Inh: 32%
[3]
  %Inh: 29%
[4]
  %Inh: 17%
[5]
  %Inh: 28%
[6]
  %Inh: 28%
[7]
  %Inh: 0%
[8]
  %Inh: 0%
[9]
  %Inh: 11%
[10]
  %Inh: 0%
[11]
  %Inh: 0%
[12]
  %Inh: 9%
[13]
  %Inh: 6%
[14]
  %Inh: 20%
[15]
  %Inh: 11%
[16]
  %Inh: 26%
[17]
  %Inh: 15%
[18]
  %Inh: 0%
[19]
  %Inh: 17%
[20]
  %Inh: 12%

## N#Cc1c(N2CCOCC2)sc(-c2ccn[nH]2)c1-c1ccc(Cl)cc1
[1]
  %Inh: 4%
[2]
  %Inh: 0%
[3]
  %Inh: 0%
[4]
  %Inh: 0%
[5]
  %Inh: 47%
[6]
  %Inh: 0%
[7]
  %Inh: 0%
[8]
  %Inh: 0%
[9]
  %Inh: 1%
[10]
  %Inh: 0%
[11]
  %Inh: 11%
[12]
  %Inh: 0%
[13]
  %Inh: 16%
[14]
  %Inh: 27%
[15]
  %Inh: 5%
[16]
  %Inh: 7%
[17]
  %Inh: 14%
[18]
  %Inh: 0%
[19]
  %Inh: 15%
[20]
  %Inh: 12%

## CNc1ncnc2[nH]ncc12 [SKF-18355]
[1]
  %Inh: 0%
[2]
  %Inh: 10%
[3]
  %Inh: 0%
[4]
  %Inh: 0%
[5]
  %Inh: 0%
[6]
  %Inh: 37%
[7]
  %Inh: 0%
[8]
  %Inh: 0%
[9]
  %Inh: 0%
[10]
  %Inh: 0%
[11]
  %Inh: 11%
[12]
  %Inh: 0%
[13]
  %Inh: 0%
[14]
  %Inh: 0%
[15]
  %Inh: 0%
[16]
  %Inh: 29%
[17]
  %Inh: 0%
[18]
  %Inh: 0%
[19]
  %Inh: 0%
[20]
  %Inh: 0%

## Fc1ccc(-c2ncn(CCCN3CCOCC3)c2-c2ccccn2)cc1 [SB-211742]
[1]
  %Inh: 17%
[2]
  %Inh: 0%
[3]
  %Inh: 0%
[4]
  %Inh: 11%
[5]
  %Inh: 37%
[6]
  %Inh: 5%
[7]
  %Inh: 12%
[8]
  %Inh: 0%
[9]
  %Inh: 17%
[10]
  %Inh: 31%
[11]
  %Inh: 0%
[12]
  %Inh: 8%
[13]
  %Inh: 0%
[14]
  %Inh: 0%
[15]
  %Inh: 0%
[16]
  %Inh: 9%
[17]
  %Inh: 20%
[18]
  %Inh: 0%
[19]
  %Inh: 20%
[20]
  %Inh: 28%

## CCn1cnc2c(N)ncnc21 [GW345098]
[1]
  %Inh: 0%
[2]
  %Inh: 6%
[3]
  %Inh: 9%
[4]
  %Inh: 0%
[5]
  %Inh: 28%
[6]
  %Inh: 12%
[7]
  %Inh: 15%
[8]
  %Inh: 0%
[9]
  %Inh: 6%
[10]
  %Inh: 14%
[11]
  %Inh: 0%
[12]
  %Inh: 7%
[13]
  %Inh: 16%
[14]
  %Inh: 17%
[15]
  %Inh: 3%
[16]
  %Inh: 1%
[17]
  %Inh: 7%
[18]
  %Inh: 0%
[19]
  %Inh: 17%
[20]
  %Inh: 14%

## Cc1ccc(NC(=O)c2ccnc(N3CCN(C)CC3)c2)cc1-c1ccc(C(=O)NCC2CC2)cc1 [GW775604]
[1]
  %Inh: 7%
[2]
  %Inh: 0%
[3]
  %Inh: 0%
[4]
  %Inh: 0%
[5]
  %Inh: 0%
[6]
  %Inh: 0%
[7]
  %Inh: 0%
[8]
  %Inh: 0%
[9]
  %Inh: 0%
[10]
  %Inh: 0%
[11]
  %Inh: 0%
[12]
  %Inh: 7%
[13]
  %Inh: 0%
[14]
  %Inh: 4%
[15]
  %Inh: 0%
[16]
  %Inh: 18%
[17]
  %Inh: 0%
[18]
  %Inh: 0%
[19]
  %Inh: 7%
[20]
  %Inh: 0%

## COc1ccc(Nc2ncc(C#N)c(Nc3ccccc3C(N)=O)n2)cc1N1CCN(C)CC1.Cl [GSK1558669]
[1]
  %Inh: 88%
[2]
  %Inh: 99.1%
[3]
  %Inh: 83%
[4]
  %Inh: 99.8%
[5]
  %Inh: 87%
[6]
  %Inh: 99.1%
[7]
  %Inh: 92.7%
[8]
  %Inh: 48%
[9]
  %Inh: 92.9%
[10]
  %Inh: 80%
[11]
  %Inh: 95%
[12]
  %Inh: 61%
[13]
  %Inh: 35%
[14]
  %Inh: 86%
[15]
  %Inh: 81%
[16]
  %Inh: 29%
[17]
  %Inh: 98.6%
[18]
  %Inh: 59%
[19]
  %Inh: 28%
[20]
  %Inh: 76%

From paper PMC5540273 (PLoS ONE, 2017)
